PubChem BioAssay AID1918990 (ICCB-Longwood Screening Facility, Harvard Medical School, 2023)
The campaign covered roughly 29,000 compounds. About 85 (0.3%) were called active. Shown is part of a subset that was picked to be rich in actives. A number with no mark means an inactive call.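 The calls were made as follows: active = replicate mean overnight rise in green fluorescent reporter signal, 3 or more SD over negative controls; inactive = the rest.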

Assay: activators of Burkholderia fixLJ two-component system, primary screen, B. multivorans, GFP reporter (AID 1918990)
Conditions: B. multivorans fixK-promoter GFP reporter, 18 h; hits give high values

Q: Which z-score does the source give for `Cc1c(CNC(C)c2ccccc2)c(C(=O)O)c(C)n1Cc1c(F)cccc1Cl` (stereo not given) here?
A: -2.09

Q: For `Cn1c(C2CCN(C(=O)CSc3nnc(N)s3)CC2)nc2ccccc21`, which z-score is on record?
A: 0.47

Q: With `Cc1[nH]c(=O)[nH]c(=O)c1CC(=O)NCc1ccc(-c2ncon2)cc1` as the molecule, how does the z-score read?
A: -1.58

Q: For `Cc1ccc(NC(=O)NC(C)c2c(-n3cccc3)sc(C)c2C)c(C)c1` (stereo not given), which z-score is on record?
A: -1.6

Q: Which z-score does the source give for `COc1ccc(CCNCc2c(C(=O)O)c(C)n(Cc3cccc(C)c3)c2C)cc1OC` here?
A: -1.27

Q: Which z-score does the source give for `COc1cccc(-c2nc(CS(=O)(=O)CC(=O)NCCc3ccc(OC)c(OC)c3)c(C)o2)c1` here?
A: -0.64

Q: Which z-score does the source give for `O=C(c1ccnc(CC2COc3ccccc3C2)c1)N1CCOCC1` (stereo not given) here?
A: 1.09

Q: For `CCC(=O)N1CCc2cc(S(=O)(=O)CCC(=O)N3CCN(c4ccccc4F)CC3)ccc21`, which z-score is on record?
A: -1.64

Q: For `CCc1ccc(NC(=O)CN2C(=O)C(c3ccccc3)=NC23CCCCCC3)cc1`, which z-score is on record?
A: -1.83

Q: For `Cc1nn(C)c2c1C(NC(=O)c1cc(CC(C)C)on1)CCC2` (stereo not given), which z-score is on record?
A: -0.15

Q: Which z-score does the source give for `CCn1c(=O)c(=O)n(CC)c2cc(N3CCCCC3)c(NC(=O)c3cccc(F)c3)cc21` here?
A: 0.36

Q: With `O=C(CSc1nc(-c2cccc(F)c2)[nH]c1-c1ccccc1)Nc1ccc2c(c1)OCO2` as the molecule, how does the z-score read?
A: -0.24

Q: With `O=C(c1n[nH]c2ccccc12)N1CCc2nc(-c3cccc(F)c3)[nH]c2C1` as the molecule, how does the z-score read?
A: -1.33

Q: With `Cc1nc(SCCOc2ccc(Cl)cc2)[nH]c(=O)c1Cc1ccccc1` as the molecule, how does the z-score read?
A: -1.27

Q: With `CCC(=O)N1CCc2cc(Br)cc(S(=O)(=O)CCC(=O)N3CCN(c4ccc(F)cc4)CC3)c21` as the molecule, how does the z-score read?
A: 3.68 (active)

Q: For `COCCCNC(=O)c1c(NC(=O)c2cc(=O)c3cc(C)c(C)cc3o2)sc2c1CCCC2`, which z-score is on record?
A: -0.42

Q: Which z-score does the source give for `COC(=O)c1ccccc1NS(=O)(=O)c1ccc2c(c1)CCCN2C(C)=O` here?
A: -1.34

Q: Which z-score does the source give for `COc1ccccc1CNC(=O)CCCn1c(=O)c2ccccc2n(CC(=O)Nc2ccc(C)cc2Cl)c1=O` here?
A: -1.06

Q: Which z-score does the source give for `CCOC(=O)c1c(NC(=O)COc2cc(C)ccc2C(C)C)sc(C)c1C` here?
A: -0.34

Q: Which z-score does the source give for `COCCN(CC=Cc1ccccc1)Cc1ccc2nonc2c1` here?
A: 0.18

Q: Which z-score does the source give for `CCC(=O)N1CCc2cc(Br)cc(S(=O)(=O)CCC(=O)NCc3ccccc3OC)c21` here?
A: -0.86

Q: With `COCCCCCC(=O)N1CC(O)C(Cc2cnccn2)C1` (stereo not given) as the molecule, how does the z-score read?
A: 0

Q: For `Cc1ccc2oc3c(c(=O)c2c1)C(c1ccc(O)cc1)N(Cc1ccc2c(c1)OCO2)C3=O` (stereo not given), which z-score is on record?
A: -1.07

Q: For `CC(C)c1ccc2oc(-c3cc(NC(=O)c4cccs4)ccc3Cl)nc2c1`, which z-score is on record?
A: 0.16

Q: For `COc1cc(OC)c(N(C)C(=O)c2cc3c(=O)oc4ccccc4c3s2)cc1Cl`, which z-score is on record?
A: -1.12
